# Source: PubChem (several laboratories)
# In the library only some 4.8% were active in any assay of this set; here they are far more common.
# Rev-erbA mod = modulators of human Rev-erb alpha DNA binding; activity, % at 10 µM; Rev-erbα–FITC-DNA binding, fluorescence polarization, 90 min; P20393; 370,000 tested, 0.79% active;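 active means activity above about 14%, limit read from the data; passing the limit was not always enough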
# hcDAF-12 act = activators of H. contortus DAF-12 nuclear receptor; HEK293 hcDAF-12 lit1-tk-luc reporter, luminescence; 0% DMSO, 100% Δ7-dafachronic acid; AID 652067; activation, % at 6.8 µM; 370,000 tested, 1.4% active;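 active means activation above the mean of all tested compounds plus 3 SD, cut at about 5.5% in these data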
# DAX1 inh-1 = NR0B1 (DAX1) inhibition; P51843; inhibition, % at 6.75 µM; AID 504766; 340,000 tested, 0.99% active; HEK293 Gal4-DAX1 luciferase reporter, luminescence;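 active means inhibition above the mean over all tested compounds plus 3 SD, cut at about 4.2% in these data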;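 further: inhibition shows as a rise in luminescence from relieved DAX1 repression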
# Target sequence (P51843 207-470 limits assumed): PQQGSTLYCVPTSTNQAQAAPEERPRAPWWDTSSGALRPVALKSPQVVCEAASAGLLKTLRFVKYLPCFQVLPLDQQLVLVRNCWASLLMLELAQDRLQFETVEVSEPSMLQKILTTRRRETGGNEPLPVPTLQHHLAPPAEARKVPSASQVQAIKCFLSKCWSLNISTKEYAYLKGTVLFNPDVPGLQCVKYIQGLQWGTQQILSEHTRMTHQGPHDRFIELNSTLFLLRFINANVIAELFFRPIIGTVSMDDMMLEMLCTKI
# ssDAF12 agonist = activators of S. stercoralis DAF-12 nuclear receptor; AID 652126; activation, % at 6.8 µM; HEK293 ssDAF-12/GRIP1 lit1-tk-luc reporter, luminescence; % of 3 µM dafachronic acid response; 370,000 tested, 1% active;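 active means activation above the mean over all tested compounds plus 3 SD, cut at about 0.9% in these data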
# DAX1 inh-2 = blocks DAX1 repression of SF-1 activated StAR promoter; HEK293T StAR-luciferase reporter, SF-1/DAX-1 repression relief; inhibition, % at 6.8 µM; AID 652010; 370,000 tested, 1.1% active;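 active means inhibition above the mean over all tested compounds plus 3 SD, cut at about 3.6% in these data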;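 further: higher inhibition means more luminescence from relief of DAX-1 repression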
# hgDAF12 agonist = agonists of H. glycines DAF-12 nuclear receptor; AID 687014; activation, % at 6.8 µM; 370,000 tested, 1.8% active; HEK293 GAL4-hgDAF12 UAS-luciferase reporter, agonist luminescence; normalized to butyrate control;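 active means activation above a cutoff set at the mean of all screened compounds plus 3 SD, cut at about 10% in these data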
# Numbers stand for hits; 0 = inactive; - = no result shown.
SMILES,Rev-erbA mod,hcDAF-12 act,DAX1 inh-1,ssDAF12 agonist,DAX1 inh-2,hgDAF12 agonist
O=C(O)c1cccc(Nc2nc(-c3ccc([N+](=O)[O-])cc3)nc3ccccc23)c1,0,0,0,0,0,0
C[C@H](O)[C@@H]1C(=O)N2CCc3c([nH]c4cccc(-c5ccccc5)c34)[C@@H]2C[C@@H]1N(C)C(=O)Nc1ccccc1,0,0,-,0,0,0
Cc1ccc(S(=O)(=O)NC(=NCC(=O)O)c2ccccc2)cc1,0,0,0,1.1,0,0
Cc1nc2c(ccc3nc(NC(=O)C(c4ccccc4)c4ccccc4)sc32)s1,0,0,0,2.5,0,0
CSCC[C@H](NC(=O)OC(C)(C)C)C(=O)N1CCC(C(=O)N[C@@H](C)C(=O)NC(C)c2ccccc2)CC1 (stereo not given in full),0,0,8.3,0,0,0
CCCC(=O)Nc1ccc(C#Cc2ccccc2)cc1,0,0,0,0,0,12
COc1ccc(-n2nc(C(=O)NCC(=O)N3CCCC3)c3ccccc3c2=O)cc1,0,0,5.2,0,0,0
COc1cc(/C=C2/CC(C)OC2=O)c([N+](=O)[O-])cc1OC (stereo not given),0,0,4.7,0,0,0
Cc1nnc(NC(=O)c2cccc(F)c2)s1,0,0,0,0,0,0
Cc1ccc2nc(-c3ccccc3)nn2c1,0,6.5,0,0,0,0
CN(C)[C@H]1CCN(c2ccc3c(c2)OCCCN(C2CC2)S3(=O)=O)C1,0,0,-,0,0,0
Cc1cc(C)c(C)c(S(=O)(=O)NCC(=O)N2CCCC2)c1C,0,0,0,0.9,0,0
Fc1ccc(-n2c(-c3ccc4ccccc4n3)n[nH]c2=S)cc1,0,0,6.3,0,0,0
CCOc1ccc(-n2c(SCC(=O)Nc3ccc(CC)cc3)nc3n[nH]c(C)c3c2=N)cc1,0,0,0,0,0,0
Cc1ccn2cc(-c3cccc(NC(=O)CCC(=O)O)c3)nc2c1,0,0,0,0,0,0
O=C(Nc1ccccc1)c1cc([N+](=O)[O-])ccc1Cl,0,5.8,0,0,0,0
C[C@H](O)[C@@H]1C(=O)N2CCc3c([nH]c4cccc(-c5ccccc5)c34)[C@@H]2C[C@@H]1N(C)C(=O)OCc1ccccc1,0,0,-,0,0,0
COc1ccc(N2CCN(C(=O)c3cc4c(-c5ccc(Cl)cc5)nn(C)c4s3)CC2)cc1,0,6.0,0,0,0,0
Cc1cc(C)cc(NC(=S)NC2CC3CCC(C2)N3Cc2ccco2)c1 (stereo not given),0,0,0,0,0,0
Cc1cc(O)ccc1Nc1cc(-c2cccc(N)c2)ncn1,0,0,-,0,0,0
CC(C)(C)OC(=O)N/N=C/c1cccc([N+](=O)[O-])c1,0,0,0,0,4.4,11.3
Cc1cc(NC(=O)CSCC(=O)Nc2cc(C(F)(F)F)ccc2N2CCCCC2)no1,0,6.0,0,0,0,0
N/C(=N\OC(=O)c1ccc(Cl)cc1Cl)c1ccc(Cl)cc1,0,0,0,0,0,0
CCOC(=O)C1CCN(C(=O)c2ccc(C)o2)CC1,0,0,0,0,0,0
COc1cc(OC)c(NC(=S)NCc2ccc(F)cc2)cc1Cl,0,0,4.3,0,0,0
SMILES,Rev-erbA mod,hcDAF-12 act,DAX1 inh-1,ssDAF12 agonist,DAX1 inh-2,hgDAF12 agonist
Cn1c(/N=C/c2cccs2)nc2ccccc21,0,5.8,0,0,0,0
CC1(C)CNC(=O)c2sc(N3CCCCC3)nc2C1,0,0,5.6,0,0,0
O=C(N[C@H](C(=O)N1CCC[C@H]1C(=O)NCCc1ccccc1Cl)c1ccccc1)c1ccco1,0,0,-,0,0,0
CCCCC(C(=O)O)C(C)CC(=O)Nc1nncs1 (stereo not given),0,0,4.7,0,0,0
CCCCOc1ccc(C(=O)NC2CCCCN(C(C)C)C2=O)cc1 (stereo not given),0,0,-,0,0,0
Cc1ccc2nc(NC(=O)CSCC(=O)Nc3cc(C)on3)sc2c1,0,0,0,0,0,0
COC(=O)c1[nH]c2ccc(F)cc2c1NS(=O)(=O)c1ccc(OC)cc1OC,0,0,0,1.1,0,0
O=C(N/N=C\c1ccc(F)cc1)c1csnn1,0,0,0,0,0,13.1
COC(=O)[C@@H](Cc1ccccc1)N[C@H](/C=C/c1ccccc1)[C@@H](O)Cc1ccccc1,0,0,-,0,0,0
Cc1ccccc1NC(=O)c1sc(Cl)nc1C,0,0,0,0,0,0
